Source: PubChem BioAssay
KCNH2 WT inh: blocks the wildtype human KCNH2 potassium channel. 340,000 compounds, 0.37% hits. AID 720551. activity change, % at 1.84 µM. U2OS, BacMam KCNH2, thallium flux FluxOr; stronger effect = lower value. Q12809;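 active = maximum activity change below -70%; inconclusive = maximum activity change between -70% and -50%; inactive = maximum activity change above -50%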; also: % is scaled to controls: 0 for no effect and ±100 for the full control effect
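U2OS cells transduced with wild-type KCNH2 virus are loaded with FluxOr dye for 45 min, and thallium flux is measured in kinetic reads before and after stimulation buffer. Rate constants are normalized to DMSO controls.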
LDHA inh: LDHA (human) enzyme inhibition | 480,000 compounds, 0.15% hits | activity change, % (values are at about 110 or 230 µM) | purified LDHA, NADH/diaphorase-resazurin fluorescence; stronger effect = lower value | P00338; in the data active = activity change below about -30%; inconclusive = mostly about -25% to -30%;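 also: plate controls were DMSO wells for no effect and wells without enzyme for full effect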
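Remaining NADH was detected by diaphorase (0.133 mg/mL) converting 37 µM resazurin to fluorescent resorufin, read at 0 and 20 minutes. The preceding 5-minute room-temperature reaction used 2 nM LDHA, 0.2 mM sodium pyruvate and 0.06 mM NADH at pH 7.4.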
KCNH2 3.1 block: blocks the human KCNH2 3.1 channel isoform; U2OS KCNH2 3.1, thallium flux FluxOr; stronger effect = lower value; activity change, % (tested at about 1.8 µM); 340,000 compounds, 0.95% hits;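 active = maximum activity change below -70%; inconclusive = maximum activity change from -70% to -50%; inactive = maximum activity change above -50%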;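 also: thallium influx rate constant from kinetic fluorescence after stimulation buffer; % is scaled to controls: 0 for no effect and ±100 for the full control effect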
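We transduce U2OS cells with the mutant 3.1 virus, culture them overnight, load FluxOr with Red40 quencher for 45 min, then add stimulation buffer and read kinetically for 2 min to derive a normalized rate constant.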
BCR signal inh: inhibitors of chronic active B-cell receptor signaling. Potency, µM (top dose mostly 46.1 µM), for the others: top-dose activity change, negative = inhibition, usual class: inhibitors. 340,000 compounds, 0.05% hits. ABC-DLBCL IkBa-CBG/CBR reporter, luminescence ratio, 4 h; active = well fitted inhibition curve with a large enough effect in the signal ratio, with a control signal flat, not every such curve was filed as active; inconclusive = small, poorly fitted or top-dose-only effect, or effect the other way, or a change in a side signal; the % refers to the signal ratio;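 also: potency is read from the fitted curve at half-maximal effect; plate controls were basal doxycycline-induced cells for no effect and cells given 10 µM MG132 for full effect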
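Compounds up to 46 uM were incubated four hours with TMD8 cells whose green CBG68 luciferase is fused to IkappaBalpha; red CBR luminescence normalised the signal, and concentration-effect curves were fitted to fusion, red and ratio data.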
ALOX12 inh: blocks human arachidonate 12S-lipoxygenase | P18054 | purified 12hLO, xylenol orange hydroperoxide absorbance | Potency, µM (top dose mostly 108 µM), for the others: at the top dose activity change, negative = inhibition, actives largely listed as inhibitors | 580,000 compounds, 1.1% hits; active = well fitted inhibition curve with a large enough effect; inconclusive = small, poorly fitted or top-dose-only effect, or another doubt; inactive = no such curve, though single readings can be large or run the other way; also: potency is read from the fitted curve at half-maximal effect; % is scaled to controls: 0 for no effect and ±100 for the full control effect
Target sequence (P18054 whole entry, looked up): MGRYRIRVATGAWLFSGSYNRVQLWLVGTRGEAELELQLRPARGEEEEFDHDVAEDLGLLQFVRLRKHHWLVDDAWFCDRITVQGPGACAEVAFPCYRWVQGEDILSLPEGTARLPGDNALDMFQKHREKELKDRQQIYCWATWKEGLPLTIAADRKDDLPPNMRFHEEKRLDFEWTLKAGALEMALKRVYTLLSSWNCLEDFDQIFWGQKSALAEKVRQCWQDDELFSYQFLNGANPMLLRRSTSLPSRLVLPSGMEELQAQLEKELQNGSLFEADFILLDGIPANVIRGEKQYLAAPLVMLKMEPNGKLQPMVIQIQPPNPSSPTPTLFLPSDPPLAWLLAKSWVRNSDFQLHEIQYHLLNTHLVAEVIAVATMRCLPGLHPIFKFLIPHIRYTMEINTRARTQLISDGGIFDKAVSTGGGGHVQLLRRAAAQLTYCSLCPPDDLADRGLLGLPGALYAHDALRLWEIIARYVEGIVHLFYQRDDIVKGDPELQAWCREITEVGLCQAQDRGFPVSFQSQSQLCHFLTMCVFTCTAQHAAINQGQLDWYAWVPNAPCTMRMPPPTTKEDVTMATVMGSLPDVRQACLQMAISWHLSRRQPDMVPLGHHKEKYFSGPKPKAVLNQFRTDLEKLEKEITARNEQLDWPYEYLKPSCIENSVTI
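Purified human 12hLO (150 nM final) in 25 mM Hepes, 0.01% Triton X-100, pH 7.0 was preincubated 15 min at room temperature with compound. Then 40 uM arachidonic acid was added, 30 min. Hydroperoxide was read by Fe-XO absorbance ratio 573/405 nm.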
ClpP mod: qHTS Assay for Activators of ClpP; ATP-dependent Clp protease proteolytic subunit (Bacillus subtilis (strain 168)), P80244; purified B. subtilis ClpP, FRET peptide cleavage, 20 min; Potency, µM (series often up to 57.5 µM), for inactives: at the highest dose activity change, negative = active; 340,000 compounds, 1.9% hits; active = well fitted falling curve with a large enough effect; inconclusive = small, poorly fitted or top-dose-only effect; inactive = no such curve, though single readings can be large or run the other way; also: potency is read from the fitted curve at half-maximal effect; the source files actives as falling curves though it sought activators and does not explain the sign; nearly all actives have a fitted effect of over 65% in size
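Purified B. subtilis ClpP, 10 microg/mL final in Tris/HCl pH8 with KCl, BSA, glycerol and Tween-20, cleaved an Abz/nitrotyrosine-quenched decapeptide. Fluorescence (ex 320, em 430) was read at 0 and 20 min at room temperature. Delta was normalized to 5.8 microM ADEP and DMSO/no-enzyme controls.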
An asterisk follows results filed as active; i = inactive; ? = inconclusive; . = no result shown; ! = a repeat was not active; [ ] = dose if it differs, or a comment. A selection: hits, their analogues and other compounds. The true share with any hit is near 3%.

SMILES	KCNH2 WT inh	LDHA inh	KCNH2 3.1 block	BCR signal inh	ALOX12 inh	ClpP mod
CC1(OC(=O)C2CCCC2)C(=O)C=C2C=C(c3ccsc3)OC=C2C1=O (centres undefined)	0.1	11.2	9.7	6.3%	7.94µM*	1.4%
CCCSc1cc(N2CCN(C)CC2)nc(-c2ccc(OC)cc2)n1	-26.1	-3.3	-70.6*	?	-74.0%	-2.0%
CC(C)CCC(CCN1CCCC1)c1ccc2c(c1)OCO2 (centres undefined)	?	-12.1	-104.7*	-1.4%	0.0%	.
O=C(Nc1cccc(OCC2CCCO2)c1)C1CCN(C(=O)C2CC2)CC1 (centres undefined)	.	6.4	.	.	6.7%	.
Cc1c(Cl)ccc2c(C(N)=O)cc(-c3ccccn3)nc12	10.2	-3.6	-1.7	7.2%	3.8%	-2.2%
Cc1cn2c(=O)c(S(=O)(=O)NCCc3ccc(Cl)cc3)c(C)nc2s1	.	-5.3	.	.	-15.3%	?
CC(NC(=O)c1ccco1)C(=O)O (centres undefined)	-4.7	-0.5	-116.0*	1.6%	-4.9%	-1.4%
NC(=O)C1(Nc2ccccc2)CCCC1	-3.9	6.0	-11.4	.	19.8%	0.8%
COc1ccccc1OCc1ccc(C(=O)Nc2cc(OC)c(OC)c(OC)c2)o1	-129.1*	-1.1	14.0	?	0.0%	0.8%
COc1ccc(C(CC(=O)N2CCCCC2)c2c(OC)cc(OC)c3c(-c4ccccc4)cc(=O)oc23)cc1 (centres undefined)	-3.7	0.3	12.8	-1.0%	39.8µM*	?
O=[S+]1([O-])NC2(CCN(CC3CC3)C2)CNc2ccccc21 (centres undefined)	.	.	.	.	37.7%[176 µM]	.
Cc1cccc(C)c1Nc1c(-c2ccsc2)nc2ccccn12	.	0.3	.	.	?	28.2µM*
COC(=O)c1ccc(NC2=C(C(N)=O)S(=O)(=O)c3ccccc32)cc1	.	-13.2	.	.	-24.0%	.
COCCCn1c(C(C)Oc2ccc(C(C)(C)C)cc2)n[nH]c1=S (centres undefined)	.	-2.0	.	.	?	.
Cc1ccc2[nH]cc(CCNC(=O)Cc3ccc(F)cc3)c2c1	.	1.8	.	.	?	.
COc1ccc(CN2C3CCC2CC(NC(=O)c2cccc(F)c2)C3)cc1 (centres undefined)	-25.9	-0.7	-84.2*	-1.6%	?	2.2%
CCCCOCCCNc1ncnc2c1[nH]c1ccccc12	-2.0	-2.6	13.3	0.9%	4.6%	28.2µM*
O=C(CC(NS(=O)(=O)c1ccc(Cl)cc1)c1ccco1)NCc1ccco1 (centres undefined)	11.6	-1.9	6.9	12.2%	112.4%	25.1µM*
O=S(=O)(c1ccccc1)N1CCN(Cc2c(O)ccc3ccccc23)CC1	2.2	4.8	-16.4	-6.1%	7.08µM*	-18.4%
CCCc1csc(N)c1C(=O)OCC	.	6.7	.	.	7.94µM*	.
O=c1[nH]c(C2CCCN(Cc3cccc(-c4ccsc4)c3)C2)nc2ccc(F)cc12 (centres undefined)	.	.	.	.	25.1µM*!	.
CC(=O)c1cc(C)ccc1OC(=O)CN1C(=O)c2ccccc2C1=O	-10.0	-12.7	-0.4	-4.2%	-26.5%	0.2%
CC1=CC2=NC(=O)/C(=C/c3coc4ccc(Cl)cc4c3=O)C(=N)N2O1	2.2	-6.1	1.3	?	202.4%	.
CCOC(=O)c1sc(C)c2c1NC(C)(c1cccs1)NC2=O (centres undefined)	43.2	-0.7	-26.7	-10.5%	17.3%	28.2µM*
COc1ccc2c(c1)OC[C@H]1[C@H]2N2C(=O)CN(Cc3ccc(C)cc3)C(=O)[C@@]2(C)[C@H]1c1ccccc1	-5.4	-0.2	-88.9*	-9.1%	-29.1%	-0.5%
SMILES	KCNH2 WT inh	LDHA inh	KCNH2 3.1 block	BCR signal inh	ALOX12 inh	ClpP mod
CC(C)c1nc2c(c(-c3ccc(O)cc3)n1)CN([S+](=O)([O-])c1cccc(C(F)(F)F)c1)CC2	.	.	.	.	-23.2%	.
Cc1ccc(S(=O)(=O)c2nnn3c2nc(NCCc2ccccc2)c2sccc23)cc1	.	5.5	.	.	-21.1%	10µM*
C=CCN(CC=C)Cc1cc(=O)oc2ccc3ccccc3c12	.	-1.3	.	.	?	?
Cc1ccc(OCC(O)CN2CCC(Cc3ccccc3)CC2)c(C)c1 (centres undefined)	-21.6	-1.0	?	-13.0%	-8.5%	1.0%
Cc1ccc(S(=O)(=O)c2c(N)n(CCC(C)C)c3nc4ccccc4nc23)cc1	2.6	6.3	-16.5	?	?	25.1µM*
COc1ccccc1CCNC(=O)C1CCC(=O)N(Cc2ccccc2OC)C1 (centres undefined)	5.7	-4.9	1.9	0.0%	11.2%	-0.1%
COc1ccc(C)cc1NC(=O)/C=C/c1ccc2ccccc2n1	.	0.4	.	.	?	.
Cc1cc(C)c(S(=O)(=O)Nc2cccc(-c3cn4ccccc4n3)c2)c(C)c1	.	-2.5	.	-4.0%	-11.4%	28.2µM*
COc1ccccc1C(C)NCC(=O)NCC(=O)Nc1ccc(F)c(F)c1F (centres undefined)	8.2	-3.0	2.0	-2.8%	6.8%	.
COc1ccc(-n2c(=S)[nH]c3ccccc32)cc1	2.0	2.4	3.1	-13.2%	28.2µM*	-1.8%
O=c1[nH]c2ccc(-c3csc(Nc4ccc(F)cc4)n3)cc2o1	.	-0.9	.	.	17.8µM*	.
O=C(O)c1ccc(Nc2nc(-c3cc4ccccc4oc3=O)cs2)cc1	.	-4.4	.	.	?	.
C=CCn1c(CCC(=O)O)ccc1-c1ccc(OC)cc1	3.6	-7.8	6.0	?	?	?
Cc1nn(C)cc1CNC(=O)C1CCC(=O)N(Cc2cccc(C(F)(F)F)c2)C1 (centres undefined)	18.9	-3.7	23.1	-0.4%	34.0%	25.1µM*
COCCOC1CN(C2CCN(CC3CCCCC3)CC2)C12CCCCC2 (centres undefined)	.	.	.	.	3.5%	.
Cc1ccccc1NC(=O)CN1CCC(n2nnc3ccccc32)CC1	-7.4	-3.7	-16.1	-9.9%	-23.4%	-4.5%
O=C(CSc1nnc(-c2ccc(S(=O)(=O)N3CCCCCC3)cc2)o1)c1ccc(F)cc1	.	-0.3	.	.	-35.7%	.
COCc1cn(C[C@H]2C[C@@H](NCc3cccc4c3OCO4)[C@H](O)[C@@H]2O)nn1	.	.	.	.	3.0%	.
O=C1CSc2ccc(C(=O)OCCOc3ccccc3)cc2N1	.	-5.3	.	.	-5.2%	.
COc1ccc(/C=C2\S/C(=N/S(=O)(=O)c3cccs3)NC2=O)cc1	1.1	-15.1	-2.3	0.7%	39.8µM*	.
O=C(NCCCc1ccccc1)C(=O)NCC1OCCN1S(=O)(=O)c1cc(F)ccc1F (centres undefined)	-5.8	-1.0	26.8	.	i	-0.3%
O=C(O)C1Nc2c(Cl)cc(Cl)c(Cl)c2C2C=CCC12 (centres undefined)	-4.1	12.9	-14.1	.	3.16µM*	-2.9%
CCCCNC(=O)c1c[nH]c2ccc(S(=O)(=O)N3CCOCC3)cc2c1=O	4.8	2.1	-28.2	-2.7%	-4.0%	.
Cc1cnc(C(=O)Nc2ncc(Cc3ccc(C#N)cc3C(F)(F)F)s2)cn1	.	-1.3	.	.	32.3%	.
CC(=O)Nc1ccc(-c2nc3ccccc3s2)cc1C	.	-0.3	.	.	-15.9%	.
Cc1nn(-c2ccc(F)cc2)c(Oc2cccc(F)c2)c1CCC(=O)N(C)C(C)C	.	.	.	.	18.4%	.
CN(C)CCOC(=O)C12CC3CCC(CC(C3)C1)C2	.	-0.6	.	.	-29.6%	.
